Among the data in PubChem BioAssay (NCI) are growth values, retold here.

Common to all, as to assay: NCI-60 one-dose screen, 48 h (100 = growth as untreated, 0 = no growth, -100 = all killed)
Common to all, as to settings: 10 µM unless noted

The subject of assay [1] is HCT-15 colon.
For assay [2], the system named is HT29 colon.
Assay [3] has as its system SNB-75 CNS.
Assay [4] has as its system SNB-19 CNS.
In assay [5] the test system is U251 CNS.
Assay [6] deals with PC-3 prostate.
The subject of assay [7] is SK-MEL-5 melanoma.
Assay [8] deals with UACC-62 melanoma.
Assay [9] deals with LOX IMVI melanoma.
The subject of assay [10] is SK-MEL-28 melanoma.
The test system of assay [11] is SK-MEL-2 melanoma.
Assay [12] has as its system EKVX NSCLC.
Assay [13] concerns SN12C renal.
Assay [14] has as its system UO-31 renal.
The test system of assay [15] is TK-10 renal.
For assay [16], the system named is ACHN renal.
Assay [17] relates to CAKI-1 renal.
Assay [18] relates to A498 renal.
The test system of assay [19] is CCRF-CEM leukemia.
Assay [20] deals with MOLT-4 leukemia.

Compounds without any hit were thinned out: in the full panel of roughly 83,000, 20% have a hit.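 Each cell line was grown in a 96-well plate and treated with one concentration of compound for 48 hours. Values below 10 were considered active.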 Unmarked numbers belong to inactive results. Calls of active or inactive are those of the source.

On to `CCOC(=O)/C(=C(/C)NCC(C)C)c1cc(O)c(O)c2c(C)cc(=O)[nH]c12`, for which the growth in [1] was 29.8%; in [2], 111%; in assay [3], 78.2%; in assay [4], 50.9%; in assay [5], 46.8%; in assay [6] it was 34.3%. The growth is 43.2% in assay [7]; 66.8% in assay [8]; 38.1% in assay [9]; 71% in assay [10]; 69.1% in assay [11]; 89.3% in assay [12]. Also, the growth in [13] was 42.9%; in assay [14] it was 59.3%; in assay [15], 77.7%; in assay [16] it was 47.8%; in assay [17], 51.4%; in assay [18] it was 79.2%. For the same molecule, the values for the growth in [19] and in assay [20] were 11.2% and 10.5%, respectively.

On to `Fc1ccc2[nH]cc(-c3nc(-c4c[nH]c5c(Cl)nccc45)cs3)c2c1`, for which the growth in [1] is -39.6% (active); in [2], 17.5%; in assay [3], 49.9%; in [4], 59.9%; in [5], 13.8%; in [6] it was 31.5%. For the same molecule, the growth in [7] is 60.4%; in assay [8], 24%; in assay [9], 16.2%; in assay [10] it was 43.9%; in [11], 73.4%; in assay [12], 63.2%. The growth was 65.9% in assay [13]; 21.8% in assay [14]; 33.8% in assay [15]; 17.7% in assay [16]; 49.2% in assay [17]; 14% in assay [18]. Besides, the growth in [19] was 28.5%; in assay [20], 38.2%.

As to `Cc1nc2sc(C(=O)Nc3cccc(Cl)c3C)c(N)c2cc1C(=O)/C=C/c1ccccc1`, the growth in [1] is -66.4% (active); in [2], -58.6% (active); in assay [3], 12.6%; in [4] it was -41.8% (active); in [5], -73.6% (active); in [6] it was 0.225% (active). Further, the growth in assay [7] is -10.8% (active); in assay [8], 2.03% (active); in [9], -75.8% (active); in assay [10] it was 27.3%; in [11], 33.8%; in assay [12], 43.9%. Further, the growth in [13] is -55.6% (active); in assay [14], -60.1% (active); in [15], -12.9% (active); in assay [16], 3.93% (active); in assay [17], -62.1% (active); in [18], -6.27% (active). Besides, the growth in assay [19] is 8.78% (active); in [20], 16.8%.

With `CN(C)CCCC1(c2ccc(F)cc2)OCc2cc(-c3csc4ccccc34)ccc21` (stereo not given), the growth in assay [1] was -59.7% (active); in [2] it was -29.2% (active); in [3], 29.7%; in assay [4], -35.6% (active); in assay [5] it was -57.1% (active); in assay [6], 30%. Further, the growth in assay [7] is -45.7% (active); in assay [8], -86.3% (active); in [9] it was -97.9% (active); in [10], -84% (active); in assay [11], 62.6%; in assay [12], 55.3%. The growth in assay [13] is 39.7%; in assay [14], 2.29% (active); in [15], 62.1%; in [16], 0.407% (active); in assay [17], 4.7% (active); in assay [18], 90.2%. Further, the growth in assay [19] is -14.3% (active); in assay [20], -15.6% (active).

`Ic1ccc(Nc2nc3nonc3nc2Nc2ccc(I)cc2)cc1`: the growth was -11.5% (active) in [1]; 0.391% (active) in [2]; 24.7% in assay [3]; 22.4% in [4]; 6.94% (active) in assay [5]; 4.36% (active) in [6]. Also, the growth in assay [7] is -81.2% (active); in [8], -28.2% (active); in assay [9], -3.56% (active); in assay [10], 12.2%; in [11], -55.2% (active); in assay [12], 4.77% (active). Moreover, the growth in [13] was 7.43% (active); in assay [14] it was -0.338% (active); in [15], 2.2% (active); in assay [16], 4.88% (active); in assay [17], 7.67% (active); in assay [18], -22% (active). The growth in [19] was -1.76% (active); in assay [20], -29% (active).

`CC(C)NS(=O)(=O)/N=C1\NC(=O)NC1=C(Cl)Cl`: the growth is 86.3% in assay [1]; 99% in [2]; 104% in [3]; 94.3% in assay [4]; 90.6% in [5]; 94.5% in [6]. Moreover, the growth was 92.8% in assay [7]; 84.5% in assay [8]; 94.8% in assay [9]; 108% in assay [10]; 95.6% in assay [11]; 103% in [12]. Also, the growth in assay [13] is 94.8%; in assay [14] it was 102%; in assay [15] it was 116%; in assay [16] it was 113%; in [17] it was 91.6%; in assay [18], 116%. Moreover, the growth in [19] is 81.4%; in [20], 87%.

Consider `COc1ccc(-c2cc(-c3cn(-c4cccc(Cl)c4)nc3-c3ccc(OC)cc3)on2)cc1`, for which the growth is 91.2% in [1]; 93.6% in assay [2]; 99.2% in [3]; 92.7% in assay [4]; 90.2% in [5]; 86.5% in assay [6]. The growth is 98% in [7]; 94% in [8]; 102% in [9]; 105% in assay [10]; 86.8% in [11]; 98.8% in [12]. In addition, the growth in assay [13] was 89%; in assay [14] it was 77.3%; in assay [15], -45.1% (active); in assay [16] it was 101%; in assay [17], 93.5%; in assay [18], 78.6%. The growth in assay [19] is 88.1%; in assay [20], 77%.
